Drawing on PubChem BioAssay (NCATS), this text covers Potency and outcome for 30 compounds.

Test [1] deals with Voltage-gated inwardly rectifying potassium channel KCNH2 (Homo sapiens) (UniProt Q12809). The test can be described thus: qHTS Assay for Small Molecule Inhibitors of the Human hERG Channel Activity (AID 588834).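 Further: lower thallium flux fluorescence means stronger hERG block; nearly all actives have a fitted effect of over 50% in size.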 Further: potency means the concentration at half of the fitted maximal effect. The method, boiled down: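 Homogeneous FluxOR thallium flux assay using hERG-expressing U2OS cells (BacMam). Compound treatment about 10 minutes preceded stimulation; reduced fluorescence taken as channel block.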
In general terms: Quantitative high-throughput screening tests each substance at several concentrations.

Test [2] addresses Luciferin 4-monooxygenase (Photinus pyralis) (UniProt P08659). The test can be described thus: Biochemical firefly luciferase enzyme assay for NPC (AID 624030).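 Further: purified P. pyralis luciferase at 10 nM with luciferin and ATP substrate; series mostly up to about 59 µM; nearly all actives have a fitted effect of over 70% in size.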 The essentials: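 Purified P. pyralis luciferase at 10 nM in 50 mM Tris Acetate (final), luminescence read within 5 minutes of enzyme addition to compounds. Activity normalised to PTC124 versus DMSO; concentration-response curves classed by r2, magnitude and activity.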

Test [3] can be described thus: S16 Schwann cell viability assay (CellTiter-Glo assay) (AID 624031).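 Further: cellular ATP luminescence as a viability measure; series mostly up to about 58 µM; nearly all actives have a fitted effect of over 70% in size.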 The essentials: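 Untransfected S16 rat Schwann cells; compound 24 h, 37 °C/5% CO2; CellTiter-Glo ATP luminescence. % activity vs no-cell wells and DMSO controls (0%); concentration-effect curves classed by r2, response magnitude, activity.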
A general note: Cellular ATP, detected with luciferase, serves as a proxy for viable cell number.

Test [4] can be described thus: S16 Schwann cell PMP22 intronic element firefly luciferase assay (AID 624032). Further: series mostly up to about 58 µM; nearly all actives have a fitted effect of over 30% in size. The method, boiled down: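 Rat S16 Schwann cells stably carrying firefly luciferase driven by a PMP22 intronic element, in 10% FBS, treated 24 h at 37 C. ONE-Glo luminescence normalized to PTC124 control and DMSO (0%); curves classed by r2, magnitude and activity.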
Test [5] deals with Glutaminase kidney isoform, mitochondrial (Homo sapiens) (UniProt O94925). The test can be described thus: qHTS for Inhibitors of Glutaminase (GLS): LOPAC Validation (AID 624146). Further: nearly all actives have a fitted effect of over 60% in size. Further: potency means the concentration at half of the fitted maximal effect. The essentials: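 hKGA; 45 mM KH2PO4 pH 8.2 + 0.02% Tween-20; cpd via pin tool; 1 mM Gln soln; GluOx/HRP/Amplex Red; RT 30 min; fluor. t0 & final.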
A short description of test [6]: qHTS of Trypanosoma Brucei Inhibitors: LOPAC Validation (AID 624147). The method, boiled down: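 Luminescence from Kinase-Glo Plus, added after a 45-minute room-temperature reaction, served as the end-point read-out. The enzyme and substrate were preincubated with compound before ADP (130 uM final) initiated turnover. Concentration-effect curves came from normalized qHTS data.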

Test [7] concerns the target Glucagon-like peptide 1 receptor (Homo sapiens) (UniProt P43220). The test can be described thus: qHTS of GLP-1 Receptor Agonists: LOPAC Validation (AID 624148).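 Further: higher luminescence signal means agonism.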 The essentials: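 HEK293 cells stably co-expressing GLP-1R and a cAMP-responsive luciferase reporter, plated 12 hours before compound, then incubated 4-6 hr at 37 deg C. Luminescence read 12 min after detection reagent.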

A short description of test [8]: qHTS of Nrf2 Activators: LOPAC Validation (AID 624149). The method, boiled down: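 AREc32_Fluc cells, 1000/well, OPTI-MEM + 5% FBS, o/n 37 deg C 5% CO2; compound pin-transfer, 24 hr 37 deg C; Steady-Glo 30 min RT, luminescence read.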
Test [9] is described as follows: HTS Assay for Allosteric Antagonists of the Human D2 Dopamine Receptor: Hit Validation in HTRF (AID 624455). Further: potency means the concentration at half of the fitted maximal effect. The essentials:
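HTRF read-out; cells stably expressing D1 receptor; hits scored for inhibition of D1-mediated response. Primary screen: calcium flux, force-coupled inducible Hek293 Trex D2 line, antagonism vs EC80 dopamine.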
On the technique in general: In TR-FRET formats the signal depends on donor and acceptor labels being close together.

Test [10] is described as follows: S16 Schwann cell PMP22 intronic element beta-lactamase assay (AID 624044; calls by dose curve; further: nearly all actives have a fitted effect of over 15% in size). The essentials:
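Beta-lactamase reporter under a PMP22 intronic regulatory element in stable S16 rat Schwann cells; 24 h compound exposure. 460 nm blue signal normalized between DMSO (0%) and potassium clavulanate, with 535 nm FRET tracking viability; curves classed by r2 and response.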

Structures are written as SMILES. Records with an inconclusive call do not appear. Activity calls are given as the source filed them. Unless noted, the call rests on the fitted dose curve; in most records, active means well fitted curve in the direction sought with a large enough effect; inconclusive means small, poorly fitted or top-dose-only effect, or another doubt; inactive means no such curve, though single readings can be large; an effect the other way counts as inactive or inconclusive.

Chain of Glutaminase kidney isoform, mitochondrial (Homo sapiens) (O94925 whole entry, looked up, canonical isoform): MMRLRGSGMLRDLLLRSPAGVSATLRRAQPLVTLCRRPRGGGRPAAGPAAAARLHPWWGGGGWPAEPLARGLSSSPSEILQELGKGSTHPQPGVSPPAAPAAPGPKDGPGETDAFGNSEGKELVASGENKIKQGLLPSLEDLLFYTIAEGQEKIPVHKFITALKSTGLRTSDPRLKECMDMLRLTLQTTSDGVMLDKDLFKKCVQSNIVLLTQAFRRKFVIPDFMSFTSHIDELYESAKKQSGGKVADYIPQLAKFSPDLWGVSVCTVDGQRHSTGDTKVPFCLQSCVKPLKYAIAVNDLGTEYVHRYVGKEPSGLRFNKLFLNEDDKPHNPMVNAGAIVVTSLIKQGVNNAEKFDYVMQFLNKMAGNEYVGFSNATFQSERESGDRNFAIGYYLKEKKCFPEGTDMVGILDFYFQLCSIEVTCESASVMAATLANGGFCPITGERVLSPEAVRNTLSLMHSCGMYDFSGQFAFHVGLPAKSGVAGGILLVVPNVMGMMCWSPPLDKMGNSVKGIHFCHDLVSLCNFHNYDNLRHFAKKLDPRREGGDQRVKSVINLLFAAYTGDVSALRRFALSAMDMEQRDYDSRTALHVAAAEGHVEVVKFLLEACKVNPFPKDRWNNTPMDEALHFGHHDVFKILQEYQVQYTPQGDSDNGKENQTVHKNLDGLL
Chain of Voltage-gated inwardly rectifying potassium channel KCNH2 (Homo sapiens) (Q12809 whole entry, looked up): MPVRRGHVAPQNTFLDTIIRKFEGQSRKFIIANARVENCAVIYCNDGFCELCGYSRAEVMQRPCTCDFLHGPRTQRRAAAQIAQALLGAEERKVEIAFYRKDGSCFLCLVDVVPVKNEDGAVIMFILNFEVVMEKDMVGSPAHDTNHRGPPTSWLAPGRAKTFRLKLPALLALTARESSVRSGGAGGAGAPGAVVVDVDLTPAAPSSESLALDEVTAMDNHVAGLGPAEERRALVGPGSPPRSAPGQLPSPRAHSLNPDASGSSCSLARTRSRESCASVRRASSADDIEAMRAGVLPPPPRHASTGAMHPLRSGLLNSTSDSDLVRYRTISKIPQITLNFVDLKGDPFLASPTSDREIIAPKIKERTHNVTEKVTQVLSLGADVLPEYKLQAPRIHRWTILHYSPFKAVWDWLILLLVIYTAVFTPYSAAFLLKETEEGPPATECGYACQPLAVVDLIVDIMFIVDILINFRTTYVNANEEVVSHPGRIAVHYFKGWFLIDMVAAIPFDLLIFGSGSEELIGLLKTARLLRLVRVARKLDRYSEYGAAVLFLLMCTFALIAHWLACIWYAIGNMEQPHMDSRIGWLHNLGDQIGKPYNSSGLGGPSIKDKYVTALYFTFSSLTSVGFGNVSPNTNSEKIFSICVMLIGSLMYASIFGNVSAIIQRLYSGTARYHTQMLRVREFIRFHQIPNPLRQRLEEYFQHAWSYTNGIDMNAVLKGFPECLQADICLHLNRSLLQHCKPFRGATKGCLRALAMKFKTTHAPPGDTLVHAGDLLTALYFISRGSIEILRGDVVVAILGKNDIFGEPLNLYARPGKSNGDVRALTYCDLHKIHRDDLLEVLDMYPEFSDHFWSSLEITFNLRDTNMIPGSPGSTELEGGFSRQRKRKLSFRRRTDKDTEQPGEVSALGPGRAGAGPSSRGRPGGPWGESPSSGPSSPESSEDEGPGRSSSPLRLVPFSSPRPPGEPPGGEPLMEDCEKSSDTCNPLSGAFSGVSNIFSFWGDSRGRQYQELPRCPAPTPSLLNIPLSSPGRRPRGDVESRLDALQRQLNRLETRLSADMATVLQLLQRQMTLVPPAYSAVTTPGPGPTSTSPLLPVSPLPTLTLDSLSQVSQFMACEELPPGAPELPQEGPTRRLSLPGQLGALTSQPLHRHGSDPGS
Chain of Glucagon-like peptide 1 receptor (Homo sapiens) (P43220 whole entry, looked up): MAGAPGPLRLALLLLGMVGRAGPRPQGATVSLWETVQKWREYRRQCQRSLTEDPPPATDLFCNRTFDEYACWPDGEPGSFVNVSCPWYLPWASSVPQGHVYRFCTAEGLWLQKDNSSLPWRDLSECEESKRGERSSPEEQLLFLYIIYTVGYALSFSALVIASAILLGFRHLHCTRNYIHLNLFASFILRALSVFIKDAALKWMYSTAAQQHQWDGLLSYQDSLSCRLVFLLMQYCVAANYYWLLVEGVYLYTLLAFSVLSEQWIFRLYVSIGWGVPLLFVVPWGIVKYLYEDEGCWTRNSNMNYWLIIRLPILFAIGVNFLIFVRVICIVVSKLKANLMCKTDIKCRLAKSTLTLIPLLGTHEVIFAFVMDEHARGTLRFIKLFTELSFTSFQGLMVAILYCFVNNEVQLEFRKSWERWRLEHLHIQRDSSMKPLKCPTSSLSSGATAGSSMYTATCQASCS
Chain of Luciferin 4-monooxygenase (Photinus pyralis) (P08659 whole entry, looked up): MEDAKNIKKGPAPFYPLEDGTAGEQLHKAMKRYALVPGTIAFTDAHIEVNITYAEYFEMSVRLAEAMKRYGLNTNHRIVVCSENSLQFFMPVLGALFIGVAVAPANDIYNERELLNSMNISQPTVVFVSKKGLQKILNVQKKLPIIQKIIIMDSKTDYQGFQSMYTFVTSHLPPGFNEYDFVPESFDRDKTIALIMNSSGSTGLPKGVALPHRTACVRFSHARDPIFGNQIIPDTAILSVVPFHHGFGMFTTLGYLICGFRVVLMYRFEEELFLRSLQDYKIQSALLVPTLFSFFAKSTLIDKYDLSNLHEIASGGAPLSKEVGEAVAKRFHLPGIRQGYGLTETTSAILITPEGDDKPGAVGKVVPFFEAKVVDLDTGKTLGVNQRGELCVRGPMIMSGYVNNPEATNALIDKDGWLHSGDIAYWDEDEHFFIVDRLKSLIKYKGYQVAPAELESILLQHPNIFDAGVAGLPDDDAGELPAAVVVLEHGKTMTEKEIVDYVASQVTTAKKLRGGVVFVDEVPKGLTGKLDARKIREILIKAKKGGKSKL

`CNC1(c2ccccc2Cl)CCCCC1=O` (configuration not stated): the Potency entry in test [1], in test [2], in test [3] and in [4] was “inactive” each time.
On to `COc1ccc(OC)c(C(O)C(C)N)c1` (configuration not stated), for which the Potency result in [5], in [6] and in test [8] was “inactive” in each case. The result in test [7] was inactive.
`O=C1CC[C@@]2(O)C3Cc4ccc(O)c5c4C2(CCN3CC2CC2)[C@H]1O5` (some centres not stated): the Potency entry in test [6], in test [8] and in test [9] was “inactive” throughout. Moreover, the result in [7] was inactive.
For the compound `CCCN(CCC)C1CCc2cccc(O)c2C1` (configuration not stated), the Potency result in test [1], in [5] and in test [6] was “inactive” each time. For the same compound, the call in test [7] was inactive.
As for `N[C@@H](Cn1oc(=O)[nH]c1=O)C(=O)O`, the Potency result in [1], in test [5], in [6], in test [8] and in [9] was “inactive” in each case. Also, the call in test [7] was inactive.
Consider `C#CCN[C@H](C)Cc1ccccc1`, for which the Potency result in [1], in test [5], in test [6], in test [8] and in [9] was “inactive” each time. In [7], the compound was classed as inactive.
Consider `Cc1o[nH]c(=O)c1CC(N)C(=O)O` (configuration not stated), for which the Potency result in test [1], in [5], in test [6], in test [8] and in [9] was “inactive” each time. Moreover, the outcome in test [7] was inactive.
For the compound `Nc1ccc(CCN2CCN(c3cccc(C(F)(F)F)c3)CC2)cc1`, the Potency in [1] is 2.24 µM (active). Further, the Potency entry in test [5], in test [6], in [8] and in test [9] was “inactive” each time. Also, in test [7], the call was inactive.
`CC(N)Cc1c[nH]c2ccc(O)cc12` (configuration not stated): the Potency result in [1], in test [6] and in test [9] was “inactive” in each case. Besides, the Potency in test [5] is 0.794 µM (active). Besides, the call in test [7] was inactive.
For `C=CCN1C[C@@H](C)N([C@H](c2ccc(C(=O)N(CC)CC)cc2)c2cccc(OC)c2)C[C@@H]1C`, the Potency in test [1] is 4.47 µM (active). Further, the Potency entry in test [5], in test [6] and in test [9] was “inactive” in each case. For the same compound, the compound was classed as inactive in test [7].
As to `O=[N+]([O-])c1cc(O)c(O)c([N+](=O)[O-])c1`, the Potency entry in test [1], in test [6], in [8] and in test [9] was “inactive” each time. The Potency in test [5] was 12.6 µM (active). For the same compound, in test [7], the compound was called inactive.
Regarding `Clc1ccc(N2CC3CCC(C2)N3)nn1`, the Potency result in [1], in [5], in [6], in [8] and in [9] was “inactive” in each case. In addition, the result in [7] was inactive.
Turning to `COc1ccc2c(c1)[C@@]13CCCC[C@H]1[C@@H](C2)NCC3`, the Potency in [1] is 11.2 µM (active). The Potency entry in [5], in [6] and in test [9] was “inactive” throughout. In [7], the compound was called inactive.
In the case of `CN1CCC(c2c[nH]c3ccc(O)cc23)CC1`, the values for the Potency in test [1] and in [5] were 2 µM (active) and 1.26 µM (active), respectively. For the same compound, the Potency result in test [6], in [8] and in test [9] was “inactive” each time. Further, in test [7], the call was inactive.
`NCC(CP(=O)(O)O)c1ccc(Cl)cc1` (configuration not stated): the Potency result in test [1], in test [5], in [6], in test [8] and in test [9] was “inactive” each time. Also, the outcome in [7] was inactive.
With `NC(CCCCCP(=O)(O)O)C(=O)O` (configuration not stated), the Potency entry in [1], in test [5], in test [6], in test [8] and in [9] was “inactive” each time. Also, the call in [7] was inactive.
Take `CCCCCCC(C)(C)c1ccc([C@@H]2C[C@H](O)CC[C@H]2CCCO)c(O)c1`: the Potency in test [1] is 8.91 µM (active). For the same compound, the Potency result in test [5], in [6] and in test [9] was “inactive” each time. Besides, in [7], the result was inactive.
As to `CCN(CCCl)Cc1ccccc1Br`, the Potency entry in test [1], in test [5], in [6], in [8] and in test [9] was “inactive” in each case. Also, the outcome in test [7] was inactive.
As to `COc1ccc(CNC(=O)/C=C/c2ccc3[nH]cc(CCN(C)C)c3c2)cc1`, the Potency in [1] is 11.2 µM (active). The Potency result in test [5], in test [6], in [8] and in test [9] was “inactive” each time. The call in test [7] was inactive.
For `C=CCN1CC[C@]23c4c5ccc(O)c4O[C@H]2/C(=N/NC(=O)c2ccccc2)CC[C@@]3(O)[C@H]1C5`, the Potency is 3.16 µM (active) in test [1] and 14.1 µM (active) in test [5]. For the same compound, the Potency entry in test [6], in [8] and in test [9] was “inactive” each time. For the same compound, the result in [7] was inactive.
Turning to `Oc1ccc2c3c1O[C@H]1c4oc5ccccc5c4C[C@@]4(O)C(C2)N(CC2CC2)CCC314` (some centres not stated), the results for the Potency in [1] and in [5] were 0.355 µM (active) and 8.91 µM (active), respectively. Further, the Potency entry in [6], in test [8] and in [9] was “inactive” in each case. Further, the call in test [7] was inactive.
Take `C[C@H](Cc1ccc2c(c1)OC(C(=O)O)(C(=O)O)O2)NC[C@H](O)c1cccc(Cl)c1`: the Potency result in test [1], in test [5], in [6], in test [8] and in test [9] was “inactive” in each case. Besides, the call in [7] was inactive.
`NCC(O)c1cc(O)c(O)cc1F` (configuration not stated): the Potency entry in [1], in test [5], in test [6] and in [8] was “inactive” in each case. Besides, the compound was called inactive in test [7]. In addition, the Potency in test [9] was 0.326 µM (active).
For the compound `C[C@]12Cc3cn4c(nc3C=C1CCC1C2CC[C@@]2(C)[C@H]1CC[C@@]2(O)C#N)nc1ccccc14` (some centres not stated), the Potency in [1] is 2 µM (active). For the same compound, the Potency entry in [5], in [6], in test [8] and in test [9] was “inactive” throughout. Besides, in test [7], the compound was classed as inactive.
For `NCCc1c[nH]c2ccc(C(N)=O)cc12`, the Potency entry in test [1], in [5], in test [6] and in test [9] was “inactive” each time. For the same compound, the compound was called inactive in [7].
As to `CCCn1c(C)c(C(=O)c2ccc3ccccc3c2)c2ccccc21`, the Potency in test [1] was 6.31 µM (active). In addition, the Potency result in test [5], in test [6], in [8] and in test [9] was “inactive” in each case. The compound was called inactive in [7].
For the compound `CC1OC1P(=O)(O)O` (configuration not stated), the Potency entry in test [1], in test [10] and in test [5] was “inactive” in each case.
Take `NC(=O)COc1c(F)cc(SCCNS(=O)(=O)c2ccccc2)cc1F`: the Potency result in test [1], in [5], in test [6], in test [8] and in test [9] was “inactive” throughout. Moreover, the call in [7] was inactive.
Consider `CC(C)NP(=O)(NC(C)C)OP(=O)(NC(C)C)NC(C)C`, for which the Potency result in test [1], in [5], in test [6] and in [9] was “inactive” each time. Besides, the compound was called inactive in [7].
`CN1CCc2cccc(Cl)c2CC1`: the Potency entry in test [1], in test [5], in [6] and in test [8] was “inactive” each time. The compound was called inactive in [7].
